Values joined by “and” are separate entries in the source; they are usually repeats but may differ in a detail not shown here. Equal entries are not always repeated. Where a structure was tested more than once in an assay, its records may differ in their call. Active and inactive are the calls of the source. The calls were made as follows: active = hit-call score of the fitted dose curve at least 0.9, where 1 is the maximum; inactive = score below 0.9.

Read-out in the first experiment: Interleukin-8 (IL8), CXCL8 (gene 3576)
Description: BSK_MyoF_IL8: BioMAP Diversity Plus: MyoF Assay for Interleukin-8 (IL8) Biomarker Activity (AID 2284261). The following applies: primary human lung fibroblasts. The method, boiled down: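 Lung fibroblasts (human primary) → chemical exposure → 24 h → IL-8 measured by ELISA. Signal increase scored versus DMSO control.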
Turning to `CCCCCCC=O`, the result was inactive.

Take `CCNc1nc(NC(C)(C)C)nc(OC)n1`: the result was inactive.

Consider `C=CC(=O)NCOCCCC`, for which the outcome was inactive.

Regarding `Oc1c(Cl)cc(Cl)c(Cl)c1Cl`, the result was inactive.

For `CCCCCCOC(=O)CCCCC(=O)OCCCCCC`, the outcome was inactive.

In the case of `CC/C=C\C/C=C\C/C=C\CCCCCCCC(=O)OC`, the AC50 (commonly the midpoint of the concentration-response curve, whichever way the signal moves) was 20 µM (active).

`CCCCC1C(=O)N(c2ccccc2)N(c2ccccc2)C1=O`: the result was inactive.

With `CCC1(C)C(=O)N(Cl)C(=O)N1Cl` (centres undefined), the result was inactive.

In the case of `COC(OC)(C(=O)c1ccccc1)c1ccccc1`, the result was inactive.

For `CC(Cl)COP(=O)(OCC(C)Cl)OCC(C)Cl` (centres undefined), the outcome was inactive.

As to `CC(c1cc(C(C)(C)C)cc(C(C)(C)C)c1O)c1cc(C(C)(C)C)cc(C(C)(C)C)c1O`, the outcome was inactive.

`CC(C)c1cccc(C(C)C)c1N`: the outcome was inactive.

`O=C(Cl)c1c(Cl)c(Cl)c(C(=O)Cl)c(Cl)c1Cl`: the outcome was inactive.

As to `C=CC(=O)OCCCCCCOC(=O)C=C`, the outcome was inactive.

For the compound `O=C(O)C(F)(F)C(F)(F)C(F)(F)C(F)(F)C(=O)O`, the result was inactive.

Take `C[N+](C)(C)CCCNS(=O)(=O)C(F)(F)C(F)(F)C(F)(F)C(F)(F)C(F)(F)C(F)(F)C(F)(F)C(F)(F)F`: the outcome was inactive.

Consider `C=CC(=O)OCCCCCCCC(C)C`, for which the outcome was inactive.

For `Oc1ccc(/C=C/c2cc(O)cc(O)c2)cc1`, the result was inactive.

Turning to `CCN1CN(CC)CN(CC)C1`, the result was inactive.

With `COc1ccc(C(=O)/C(Br)=C\C(=O)O)cc1`, the AC50 is 3.97 µM (active) and the result was inactive.

Take `Cc1c(O)cccc1O`: the outcome was inactive.

Regarding `CCc1cccc(C)c1N(C(=O)CS(=O)(=O)O)C(C)COC` (centres undefined), the result was inactive.

On to `CCCCCCCCC(CO)CCCCCC` (centres undefined), for which the outcome was inactive.

As for `CCCCCC1=CCCC1=O`, the outcome was inactive.

Read-out in a further experiment: Decorin, DCN (gene 1634)
Description: BSK_MyoF_Decorin: BioMAP Diversity Plus: MyoF Assay for Decorin Biomarker Activity (AID 2284265). As to conditions: primary human lung fibroblasts. The method, boiled down: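 ELISA readout of decorin, 24 h post-dosing; primary human lung fibroblast (MyoF) culture; gain-of-signal fit vs DMSO baseline.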
On to `CCCCCCC=O`, for which the outcome was inactive.

With `CCNc1nc(NC(C)(C)C)nc(OC)n1`, the outcome was inactive.

In the case of `C=CC(=O)NCOCCCC`, the outcome was inactive.

`Oc1c(Cl)cc(Cl)c(Cl)c1Cl`: the half-maximal activity concentration (AC50) is 37.4 µM (active).

For the compound `CCCCCCOC(=O)CCCCC(=O)OCCCCCC`, the result was inactive.

Regarding `CC/C=C\C/C=C\C/C=C\CCCCCCCC(=O)OC`, the outcome was inactive.

Take `CCCCC1C(=O)N(c2ccccc2)N(c2ccccc2)C1=O`: the result was inactive.

Consider `CCC1(C)C(=O)N(Cl)C(=O)N1Cl` (centres undefined), for which the outcome was inactive.

As for `COC(OC)(C(=O)c1ccccc1)c1ccccc1`, the result was inactive.

Regarding `CC(Cl)COP(=O)(OCC(C)Cl)OCC(C)Cl` (centres undefined), the result was inactive.

In the case of `CC(c1cc(C(C)(C)C)cc(C(C)(C)C)c1O)c1cc(C(C)(C)C)cc(C(C)(C)C)c1O`, the result was inactive.

With `CC(C)c1cccc(C(C)C)c1N`, the result was inactive.

Take `O=C(Cl)c1c(Cl)c(Cl)c(C(=O)Cl)c(Cl)c1Cl`: the result was inactive.

As to `C=CC(=O)OCCCCCCOC(=O)C=C`, the result was inactive.

With `O=C(O)C(F)(F)C(F)(F)C(F)(F)C(F)(F)C(=O)O`, the result was inactive.

Consider `C[N+](C)(C)CCCNS(=O)(=O)C(F)(F)C(F)(F)C(F)(F)C(F)(F)C(F)(F)C(F)(F)C(F)(F)C(F)(F)F`, for which the AC50 is 9.66 µM (active) and 11.2 µM (active).

On to `C=CC(=O)OCCCCCCCC(C)C`, for which the result was inactive.

With `Oc1ccc(/C=C/c2cc(O)cc(O)c2)cc1`, the result was inactive.

For the compound `CCN1CN(CC)CN(CC)C1`, the result was inactive.

Regarding `COc1ccc(C(=O)/C(Br)=C\C(=O)O)cc1`, the outcome was inactive.

`Cc1c(O)cccc1O`: the outcome was inactive.

Turning to `CCc1cccc(C)c1N(C(=O)CS(=O)(=O)O)C(C)COC` (centres undefined), the outcome was inactive.

As to `CCCCCCCCC(CO)CCCCCC` (centres undefined), the outcome was inactive.

With `CCCCCC1=CCCC1=O`, the result was inactive.

(Values after PubChem BioAssay (EPA / NIEHS).)
